The supplement of paper PMC12067093, “Discovery and optimisation of a covalent ligand for TRIM25 and its application to targeted protein ubiquitination” (Chemical Science, 2025)
Of roughly 21,000 targets only a part is listed; those with the largest changes were picked by preference.

Compound: Cc1cc(ccc1-c1ccccc1)C(=O)N1CCCN(CC1)C(=O)CCl [compound 10]
Test: probe-labelled cysteine peptide fold change vs DMSO (competition) (log2 fold change); higher = less target engagement (more negative = stronger competition)
Details: THP-1, incubation time: 4 h
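Further: competitive profiling in live THP-1 cells: cysteine peptides tagged with an iodoacetamide desthiobiotin (IA-DTB) probe, intensity after compound treatment relative to DMSO-treated cells.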

Target: NFKB1_P19838_61_YVCEGPSHGGLPGASSEK (UniProt P19838)
- probe-labelled cysteine peptide fold change (10 µM): 0.0894
- probe-labelled cysteine peptide fold change (50 µM): -0.824

Target: P4HTM_Q9NXG6_156_PLLFEIPGFLTDEECR (UniProt Q9NXG6)
- probe-labelled cysteine peptide fold change (10 µM): 0.372
- probe-labelled cysteine peptide fold change (50 µM): 0.492

Target: NFX1_Q12986_295_STCDSENLAVINK (UniProt Q12986)
- probe-labelled cysteine peptide fold change (10 µM): 0.0638
- probe-labelled cysteine peptide fold change (50 µM): -0.0574

Target: OSTC_Q9NRP0_14_VPFLVLECPNLK (UniProt Q9NRP0)
- probe-labelled cysteine peptide fold change (10 µM): 0.025
- probe-labelled cysteine peptide fold change (50 µM): -0.0744

Target: NOMO3_P69849_565_ISIMHEDWCWK<|>NOMO1_Q15155_565_ISIMHEDWCWK<|>NOMO2_Q5JPE7_565_ISIMHEDWCWK (UniProt Q5JPE7+Q15155+P69849)
- probe-labelled cysteine peptide fold change (10 µM): 0.0786
- probe-labelled cysteine peptide fold change (50 µM): 0.28

Target: OAT_P04181_93_YFDFLSSYSAVNQGHCHPK (UniProt P04181)
- probe-labelled cysteine peptide fold change (10 µM): 0.0237
- probe-labelled cysteine peptide fold change (50 µM): 0.0378

Target: NRAS_P01111_51_KQVVIDGETCLLDILDTAGQEEYSAMRDQYMR<|>HRAS_P01112_51_KQVVIDGETCLLDILDTAGQEEYSAMRDQYMR (UniProt P01112+P01111)
- probe-labelled cysteine peptide fold change (10 µM): -0.209
- probe-labelled cysteine peptide fold change (50 µM): -0.642

Target: PAICS_P22234_266_SESQCR (UniProt P22234)
- probe-labelled cysteine peptide fold change (10 µM): 0.613
- probe-labelled cysteine peptide fold change (50 µM): 1.39

Target: NECTIN2_Q92692_238_ADGVTVTCK (UniProt Q92692)
- probe-labelled cysteine peptide fold change (10 µM): -0.148
- probe-labelled cysteine peptide fold change (50 µM): -0.394

Target: P4HB_P07237_53_YLLVEFYAPWCGHCK (UniProt P07237)
- probe-labelled cysteine peptide fold change (10 µM): -1.15
- probe-labelled cysteine peptide fold change (50 µM): -1.6

Target: PALD1_Q9ULE6_382_AITACAELHDLK (UniProt Q9ULE6)
- probe-labelled cysteine peptide fold change (10 µM): -0.02
- probe-labelled cysteine peptide fold change (50 µM): -0.092

Target: NSDHL_Q15738_86_FFLGDLCSR (UniProt Q15738)
- probe-labelled cysteine peptide fold change (10 µM): -0.104
- probe-labelled cysteine peptide fold change (50 µM): 0.0788

Target: PALD1_Q9ULE6_65_VAPVVITYNCK (UniProt Q9ULE6)
- probe-labelled cysteine peptide fold change (10 µM): 0.106
- probe-labelled cysteine peptide fold change (50 µM): -0.15

Target: NT5DC1_Q5TFE4_139_YYFYDNYFDLPGALLCAR (UniProt Q5TFE4)
- probe-labelled cysteine peptide fold change (10 µM): 1.21
- probe-labelled cysteine peptide fold change (50 µM): 1.46

Target: NUBP1_P53384_8_MEEVPHDCPGADSAQAGR (UniProt P53384)
- probe-labelled cysteine peptide fold change (10 µM): 1.37
- probe-labelled cysteine peptide fold change (50 µM): 1.35

Target: NOTCH2_Q04721_427_GADCTEDVDECAMANSNPCEHAGK (UniProt Q04721)
- probe-labelled cysteine peptide fold change (10 µM): 0.149
- probe-labelled cysteine peptide fold change (50 µM): 0.115

Target: NUMA1_Q14980_961_QFCSTQAALQAMER (UniProt Q14980)
- probe-labelled cysteine peptide fold change (10 µM): -0.0783
- probe-labelled cysteine peptide fold change (50 µM): -1.25

Target: NOP2_P46087_463_VLLDAPCSGTGVISK (UniProt P46087)
- probe-labelled cysteine peptide fold change (10 µM): -0.0187
- probe-labelled cysteine peptide fold change (50 µM): 0.0458

Target: P3H1_Q32P28_568_LDTPLYFSYSHLVCR (UniProt Q32P28)
- probe-labelled cysteine peptide fold change (10 µM): -0.35
- probe-labelled cysteine peptide fold change (50 µM): 0.386

Target: MYO6_Q9UM54_321_MCTAMK (UniProt Q9UM54)
- probe-labelled cysteine peptide fold change (10 µM): 0.00117
- probe-labelled cysteine peptide fold change (50 µM): -0.218

Target: P4HB_P07237_397_KNVFVEFYAPWCGHCK (UniProt P07237)
- probe-labelled cysteine peptide fold change (10 µM): -0.644
- probe-labelled cysteine peptide fold change (50 µM): -2.76

Target: PARP14_Q460N5_509_VTQHLCLK (UniProt Q460N5)
- probe-labelled cysteine peptide fold change (10 µM): 0.0914
- probe-labelled cysteine peptide fold change (50 µM): 0.48

Target: PAK2_Q13177_352_ECLQALEFLHANQVIHR (UniProt Q13177)
- probe-labelled cysteine peptide fold change (10 µM): 0.441
- probe-labelled cysteine peptide fold change (50 µM): 0.0289

Target: MYO9B_Q13459_1876_ITTCVEMLIK (UniProt Q13459)
- probe-labelled cysteine peptide fold change (10 µM): 0.0944
- probe-labelled cysteine peptide fold change (50 µM): -0.0605

Target: PA2G4_Q9UQ80_85_GIAFPTSISVNNCVCHFSPLK (UniProt Q9UQ80)
- probe-labelled cysteine peptide fold change (10 µM): 0.203
- probe-labelled cysteine peptide fold change (50 µM): -0.024

Target: NUP205_Q92621_698_CEEYPLTR (UniProt Q92621)
- probe-labelled cysteine peptide fold change (10 µM): 0.0608
- probe-labelled cysteine peptide fold change (50 µM): -0.00172

Target: NIPSNAP3A_Q9UFN0_135_QESEITYLVPWCK (UniProt Q9UFN0)
- probe-labelled cysteine peptide fold change (10 µM): 0.151
- probe-labelled cysteine peptide fold change (50 µM): 0.389

Target: NFS1_Q9Y697_353_HHYPGCINLSFAYVEGESLLMALK (UniProt Q9Y697)
- probe-labelled cysteine peptide fold change (10 µM): 0.466
- probe-labelled cysteine peptide fold change (50 µM): 0.42

Target: NR2F6_P10588_316_AIALFTPDACGLSDPAHVESLQEK (UniProt P10588)
- probe-labelled cysteine peptide fold change (10 µM): -0.711
- probe-labelled cysteine peptide fold change (50 µM): -1.1

Target: NOL9_Q5SY16_637_TVNCLLVGAIAIPHCVLK (UniProt Q5SY16)
- probe-labelled cysteine peptide fold change (10 µM): -0.0765
- probe-labelled cysteine peptide fold change (50 µM): -0.381

Target: NACC2_Q96BF6_393_NTLANSCGTGIR<|>NACC1_Q96RE7_416_NTLANSCGTGIR (UniProt Q96RE7+Q96BF6)
- probe-labelled cysteine peptide fold change (10 µM): -0.485
- probe-labelled cysteine peptide fold change (50 µM): 0.031

Target: MYO6_Q9UM54_790_RVNHWLTCSR (UniProt Q9UM54)
- probe-labelled cysteine peptide fold change (10 µM): 0.104
- probe-labelled cysteine peptide fold change (50 µM): 0.475

Target: PARK7_Q99497_53_DVVICPDASLEDAK (UniProt Q99497)
- probe-labelled cysteine peptide fold change (10 µM): -0.432
- probe-labelled cysteine peptide fold change (50 µM): 0.291

Target: NT5C3B_Q969T7_73_IISEECR (UniProt Q969T7)
- probe-labelled cysteine peptide fold change (10 µM): -0.00671
- probe-labelled cysteine peptide fold change (50 µM): 0.268
